The list is not random: actives were taken first. Their share in the collection is about 1.4%.
BRCA1 expr act – increases BRCA1 expression. MCF7-BRCA1-FFLuc reporter, luminescence, 48 h; response scale: scaled: vehicle 0%, 10 µM genistein 100%. Potency, µM (doses to about 46.1 µM), actives largely listed as activators. hit rate 1.1% among 380,000. AID 624202; also: nearly all actives have a fitted effect of over 80% in size
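MCF7-BRCA1-FFLuc, 2000 cells/well; 2 h attach, 37 °C/5% CO2; compound 48 h; luciferase substrate 15 min; luminescence end-point. Norm. to genistein 10 microM max activation and DMSO; concentration-response curves fitted.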
Nrf2 activator – Nrf2 pathway activation. AREc32 ARE-luciferase reporter (MCF7-derived line), luminescence, 24 h. Potency, µM (top dose mostly 46.1 µM), usual class: activators. hit rate 0.31% among 410,000. AID 624171; also: nearly all actives have a fitted effect of over 65% in size
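ARE-driven firefly luciferase activity in AREc32 cells measured after a 24 hr compound exposure at 37 deg C, using Steady-Glo reagent and a 30 min room-temperature hold.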
N370S GC – inhibitors or activators of N370S glucocerebrosidase for Gaucher disease. hit rate 0.092% among 330,000. N370S GC spleen homogenate, 4MU-glucoside fluorescence. AID 2101. Potency, µM (highest dose often 59.4 µM), usual class: inhibitors
BCR signal inh – blocks chronic active B-cell receptor signaling. hit rate 0.05% among 340,000. Potency, µM (series often up to 46.1 µM), hits mostly inhibitors. ABC-DLBCL IkBa-CBG/CBR reporter, luminescence ratio, 4 h; active = well fitted inhibition curve with a large enough effect in the signal ratio, with a control signal flat, not every such curve was filed as active; inconclusive = small, poorly fitted or top-dose-only effect, or effect the other way, or a change in a side signal; the % refers to the signal ratio
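Doxycycline induced both beetle luciferases in TMD8 lymphoma cells; IKK-driven degradation limits the IkappaBalpha-fused green signal, while red luminescence normalises for cell number and nonspecific effects. Compounds tested up to 46 uM, 4 hrs.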
a7 integrin act – integrin-mediated muscular dystrophy alleviation activation. alpha7betagal myoblasts, beta-gal FDG fluorescence, 48 h. Potency, µM (doses to about 38.3 µM), actives largely listed as activators. hit rate 0.064% among 350,000; also: nearly all actives have a fitted effect of over 60% in size
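Alpha7betagal+/- myoblasts (passage 13) were plated 16-24 hr, then exposed to compounds (1:260 dilution of DMSO stock) for 48 hours at 37C. After MPER lysis, β-galactosidase reporter activity was read as FDG fluorescence (ex 480/em 540) after 30 minutes.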
IL2 activator – IL-2 activation. IL-2 activation reporter assay, cell-based qHTS; stimulated with anti-CD3/CD4/CD28 beads; in transgenic mouse T cells. activation, % (series mostly up to about 46 µM). hit rate 0.065% among 360,000. AID 652025; in the data active = activation above about 50%; inconclusive = mostly about 30% to 49%
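Unstimulated transgenic mouse T cells, 750 per well, received compound and, after 60 minutes, anti-CD3/anti-CD4 bead plus anti-CD28 stimulation. EGFP and DsRed were quantified after 18 hours.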
Large screens that a line does not name were inactive. Unless noted, calls follow the shape of the dose curve; as a rule, active = well fitted curve in the direction sought with a large enough effect; inconclusive = small, poorly fitted or top-dose-only effect, or another doubt; inactive = no such curve, though single readings can be large; an effect the other way counts as inactive or inconclusive.

O=[N+]([O-])c1cc(Cl)c(O)c2ncccc12	BCR signal inh inconclusive
CN(C)CCOC1c2ccccc2CCc2ccc3ccccc3c21 (centres undefined)	none (no result: N370S GC, BCR signal inh)
OCc1ccccc1OCCOc1ccc(Cl)c2cccnc12	none
Clc1ccc(COc2ccccc2-c2ccnc3ncnn23)cc1	BRCA1 expr act 11µM, BCR signal inh inconclusive
O=C(Cc1cccs1)NCc1ccc(Cl)cc1Cl	BRCA1 expr act 4µM
C=CCN(CC=C)c1ccc(/C=C/c2ccnc3ccccc23)cc1	none (no result: Nrf2 activator, N370S GC, BCR signal inh, a7 integrin act, IL2 activator)
O=[N+]([O-])c1cccc(-c2cnc3ccccc3n2)c1	Nrf2 activator 6.3µM, BCR signal inh inconclusive
CC(C)C(=O)Nc1cccc(-c2cnc3ccccc3n2)c1	BRCA1 expr act 11µM
CCOC(=O)C(=O)Nc1nnc2n1CCS2	none (no result: BRCA1 expr act, N370S GC, BCR signal inh, a7 integrin act, IL2 activator)
O=C(OCc1ccccc1F)c1ccc2c(c1)-c1ccccc1C2=O	BRCA1 expr act 7.08µM, BCR signal inh inconclusive
Cc1ccc(C(=O)c2ncc[nH]2)cc1	BRCA1 expr act 14µM
CN1CCN(C(=O)CCCN2C(=O)/C(=C/c3cccc(Br)c3)SC2=S)CC1	Nrf2 activator 13µM, N370S GC inconclusive, BCR signal inh inconclusive
Cn1c2ccccc2c(=O)c2ccc(C#CC3(N)CCCCC3)cc21	BRCA1 expr act 5.6µM, N370S GC inconclusive, BCR signal inh inconclusive
O=C(CC1SC(N2CCCC2)=NC1=O)Nc1ccc(C(=O)Nc2ncccc2O)cc1 (centres undefined)	Nrf2 activator 16µM, BCR signal inh inconclusive
Cc1ccc(SC/C(O)=C(\C#N)c2nc3ccccc3n2C)cc1	BRCA1 expr act 13µM
CC(=O)c1ccc2c(c1)Cc1cc(C(C)=O)ccc1-2	BRCA1 expr act 2µM, BCR signal inh inconclusive
CCOc1ccc(N(CC(=O)Nc2ccc(C)cc2C)S(C)(=O)=O)cc1	none
COc1cccc(NC(=O)c2oc3ccccc3c2NC(C)=O)c1	BRCA1 expr act 3.5µM, BCR signal inh inconclusive
O=C(C[N+]1(CCO)CCOCC1)c1cccc2ccccc12	none (no result: Nrf2 activator, N370S GC, BCR signal inh, a7 integrin act, IL2 activator)
O=C(NCCN1CCOCC1)c1ccc2c(c1)N(Cc1ccccc1F)C(=O)c1ccccc1S2	N370S GC 10µM
COc1cccc(-c2nc(COc3ccc(Cl)cc3Cl)no2)c1	none
CCOC(=O)c1ccc(COC(=O)c2ccc3c(c2)-c2ccccc2C3=O)cc1	BCR signal inh inconclusive
Oc1c(C=NCc2ccncc2)sc2ccccc12	Nrf2 activator 14µM, BCR signal inh inconclusive
CCCCc1nc2cc(C(=O)N3CCNC(=O)C3)ccc2o1	none
O=C(c1cc(-c2ccco2)on1)N1CCCc2ccccc21	Nrf2 activator 11µM, BCR signal inh inconclusive
Cc1ccc(S(=O)(=O)c2nc(S(C)(=O)=O)sc2N2CCC(O)CC2)cc1	Nrf2 activator 8.9µM, BCR signal inh inconclusive
COc1cccc(C(=O)O/N=C/c2ccc(Sc3ccc(C)cc3)nc2)c1	BRCA1 expr act 7.1µM, BCR signal inh inconclusive
C/C(=N\OC(=O)c1cccc(C(F)(F)F)c1)c1sc(-c2ccccc2)nc1C	BRCA1 expr act inconclusive
CCCCC(C(=O)NC1CCCC1)N(C(=O)c1snc(C(N)=O)c1N)c1ccc(C)cc1 (centres undefined)	a7 integrin act 10µM
CCOc1ccc(Oc2nc(NCC(C)C)nc(NC(C)(C)C)n2)nn1	none (no result: BRCA1 expr act, N370S GC, BCR signal inh, a7 integrin act, IL2 activator)
O=c1c2c3c(sc2ncn1/N=C/c1ccccc1)CCCC3	BRCA1 expr act 20µM
Cn1cccc1/C=C1\Cc2ccccc2C1=O	Nrf2 activator 11µM
Cc1cc(Nc2ccc(Br)c(C)c2)n2nc(-c3ccco3)nc2n1	none (no result: BRCA1 expr act, N370S GC, BCR signal inh, a7 integrin act, IL2 activator)
CN(C)c1oc(/C=C/c2ccccc2)nc1C#N	Nrf2 activator 7.9µM, N370S GC inconclusive, BCR signal inh inconclusive
COCCN(C(=O)CSc1nc2ccccc2c(=O)n1CCOC)c1c(N)n(Cc2ccccc2)c(=O)[nH]c1=O	none
Cc1ccc(S(=O)(=O)N2CCN(c3ccnc(-c4cccs4)n3)CC2)cc1	none (no result: Nrf2 activator, N370S GC, BCR signal inh, a7 integrin act, IL2 activator)
COc1cc(C)c(NC(C)C(=O)c2c(C)[nH]c3ccccc23)cc1OC (centres undefined)	none (no result: Nrf2 activator, N370S GC, BCR signal inh, a7 integrin act, IL2 activator)
Clc1ccc(OCc2cn3ccccc3n2)c2ncccc12	BRCA1 expr act 3.2µM, BCR signal inh inconclusive
COc1cc(OC)c(NC(=O)NCc2ccc3c(c2)CCN3C(=O)c2ccccc2)cc1Cl	none (no result: N370S GC, BCR signal inh, a7 integrin act, IL2 activator)

Assay outcomes as filed in PubChem.
